Test results from PubChem BioAssay AID2384 (Southern Research Specialized Biocontainment Screening …, 2010).
About 1,100 (48%) of roughly 2,300 compounds were called active. No rule for the calls is given here. The set was probably picked from earlier hits. The list shows a part of the results. Entries with a potency or affinity are not part of this list.

experiment: inhibitors in S. typhi counter-screen strain, dose response, counter-screen for PhoP regulon inhibitor project, fluorescence, 4 h (AID 2384); settings: S. typhi GFP reporter counter-screen; series mostly up to 150 µM; inhibition: at the top concentration

Compound | inhibition
CC(=O)c1sc2nc(=O)c(C)nn2c1C | -20.6% (inactive)
CCOC(=O)C(CC)Sc1ccc2nnc(-c3cccnc3)n2n1 (centres undefined) | -8.08% (inactive)
COC(=O)c1cc2oc(C)cc2n1CC(=O)Nc1ccc(C)c(C)c1 | -13.2% (inactive)
Cc1onc(-c2ccccc2Cl)c1C(=O)NNC(=O)C1CCN(Cc2ccccc2)CC1 | -18.2% (inactive)
CCn1c(-c2cccc(Br)c2)n[nH]c1=S | 12.4% (inactive)
CCCNC(=O)C1CCN(c2ccc(S(=O)(=O)N3CCOCC3)cc2Cl)CC1 | -33.2% (inactive)
COC(=O)CNC(=O)c1ccc(=O)oc1 | -10% (inactive)
COc1ccc(Cl)cc1N(C)C(=O)CCNC(=O)Cn1cnc2ccccc2c1=O | 11% (inactive)
O=C(NCC1CC1)Nc1cccs1 | 9.59% (inactive)
Oc1ccc(-c2nc3ncccn3c2Nc2ccc3c(c2)OCCO3)cc1 | 11.8% (inactive)
COc1ccccc1NC(=O)CN1CCN(c2ccccc2)CC1 | -5.44% (inactive)
COc1ccccc1NC(=O)Cn1cnc2c(nnn2-c2ccc(C)cc2)c1=O | 7.57% (inactive)
CCN(CC)CCN(C(=O)c1cccc([N+](=O)[O-])c1)c1nc2ccc(OC)cc2s1 | 39.5% (inactive)
COc1ccc2nc(NC(=O)Nc3ccccc3)sc2c1 | -19.3% (inactive)
O=C(N/N=C/c1ccc(-c2ccc(Br)cc2)o1)c1ccc2c(c1)OCO2 | -16.7% (inactive)
Cc1nc(C)c(-c2ccc(SCc3ccccc3C)nn2)s1 | -5.23% (inactive)
CCCC(=NCc1ccccc1)C1=C(O)C(C(=O)OC)C(C)(C)CC1=O (centres undefined) | 7.33% (inactive)
Cc1noc(C)c1CCC(=O)N1CCCC(CCC(=O)NCc2ccc(F)c(F)c2)C1 (centres undefined) | -3.73% (inactive)
CC(C)CNC(CC(=O)O)c1ccccc1 (centres undefined) | 1.77% (inactive)
CCc1c(C)n([O-])c2c([n+]1=O)CCCCC2 | -29.8% (inactive)
COCc1cc(=O)n2[nH]c(C)nc2n1 | 15.9% (inactive)
O=C(CC1(O)C(=O)Nc2ccc(Br)cc21)c1ccc2c(c1)OCO2 (centres undefined) | -17.7% (inactive)
O=C(CN1C2=NCCN2c2ccccc21)c1ccco1 | 13% (inactive)

Compound | inhibition
COc1ccc(NS(=O)(=O)c2cc(NC(=O)c3ccc(C)s3)ccc2N2CCOCC2)cc1 | 11.5% (inactive)
CCOc1ccc(-c2c[n+]3c(n2-c2ccccc2)CCCCC3)cc1 | 5.49% (inactive)
COc1ccc(C2C(C#N)=C(N)Oc3n[nH]c(C)c32)cc1CSc1ccccn1 (centres undefined) | 30.4% (inactive)
CC(C)c1ccc2oc(=O)cc(CN3CCN(c4ccc(F)cc4)CC3)c2c1 | -10.1% (inactive)
CCCCc1cc(=O)oc2cc(C)c(CN3CCCC3)c(O)c12 | 4.75% (inactive)
CCN(CC)CCOC(=O)c1ccc(N/C=C(/C#N)c2nc(-c3ccc(OC)c(OC)c3)cs2)cc1 | -49.6% (inactive)
O=C(CSC1=NCCS1)Nc1nc2c(s1)CCCC2 | -13.1% (inactive)
CC(=O)c1c(C)nc(-c2cccc([N+](=O)[O-])c2)n1O | 13.7% (inactive)
O=C(CSc1cccc2cccnc12)Nc1ccc(S(=O)(=O)N2CCOCC2)cc1 | 0.8% (inactive)
CC(=O)Nc1cc(-c2ccc(Cl)cc2)[nH]n1 | 14.5% (inactive)
Cc1ccc(C(=O)NCC(=O)NCCc2ccc(S(N)(=O)=O)cc2)s1 | -6.17% (inactive)
N#Cc1nc(COc2ccc(Br)cc2)oc1NCCCn1ccnc1 | 39.4% (inactive)
O=C1CCCN1c1ccc(CNS(=O)(=O)c2ccc(F)cc2)cc1 | 17.6% (inactive)
COc1ccccc1C(=O)Nc1nnc(-c2ccc(Cl)cc2)o1 | 33.4% (inactive)
COc1cccc(-c2nc(CS(=O)CC(=O)NCCCOC(C)C)c(C)o2)c1 (centres undefined) | -12% (inactive)
COc1ccc(S(=O)(=O)NCCSCc2ccco2)cc1Cl | 15.2% (inactive)
Cn1c(N/N=C/c2c[nH]c3ccccc23)nc2ccccc21 | 15.1% (inactive)
O=C(N/N=C\c1c[nH]c2ccccc12)c1ccc(O)cc1 | 37% (inactive)
COc1cc(C(=O)N/N=C/c2coc3ccccc3c2=O)cc(OC)c1OC | 37.1% (inactive)
O=C1CC(=O)CC(c2ccco2)C1 | -5.92% (inactive)
FC(F)Oc1ccc(NC(=S)NCc2nc3ccccc3[nH]2)cc1 | 6.2% (inactive)
Cc1nn(-c2ccccc2)c(C)c1/C=N/n1c(-c2ccc(C(C)(C)C)cc2)n[nH]c1=S | -19.4% (inactive)
O=C1CCCN1CCC1CCN(C2CC(=O)N(c3ccc(Cl)cc3)C2=O)CC1 (centres undefined) | 21.5% (inactive)

Compound | inhibition
COc1ccc(-c2cc(=NCC(=O)O)c3ccccc3o2)cc1 | 10.1% (inactive)
COc1ccc(C(=O)Oc2ccc(/C=N/O)cc2)cc1 | 18.4% (inactive)
CCCC1=C(C(=O)OCC)C(c2ccc(O)cc2)n2ncnc2N1 (centres undefined) | 4.74% (inactive)
Cc1cc2ccccc2c(=O)n1CC(=O)NCCC1=CCCCC1 | 14.6% (inactive)
Cc1ccccc1C(=O)c1cccn1CC(=O)NCCC1=CCCCC1 | 10.5% (inactive)
Cc1nc(C)c(-c2ccc(SCc3ccccc3F)nn2)s1 | -11.1% (inactive)
O=C(O)c1cn(-c2ccc(F)cc2)c2cc(Cl)c(F)cc2c1=O | 22.6% (inactive)
COC(=O)C(O)(c1c(C)[nH]n(-c2ccccc2)c1=O)C(F)(F)F (centres undefined) | 29.5% (inactive)
CN(C)C(=O)COC(=O)/C=C/c1ccccc1[N+](=O)[O-] | 0.25% (inactive)
Cc1nc2scc(C)n2c(=O)c1S(=O)(=O)N1CCN(c2cccc(C(F)(F)F)c2)CC1 | -29.1% (inactive)
COc1ccccc1Oc1coc2c(CN3CCN(C)CC3)c(O)ccc2c1=O | -13.2% (inactive)
O=c1cc(-c2ccccc2)nc(N2CCN(Cc3ccccc3)CC2)[nH]1 | 10% (inactive)
CCCC(c1nnnn1Cc1ccc(OC)cc1)N1CCN(c2ccccc2OC)CC1 (centres undefined) | -22.1% (inactive)
CCCCCN1C(=O)/C(=C/c2c(N3CCc4ccccc4C3)nc3ccccn3c2=O)SC1=S | -24.1% (inactive)
Cc1ccc(-n2ncc3c(=O)[nH]cnc32)c(C)c1 | 8.53% (inactive)
CCCCN(CCCC)CCNC(=O)CSCc1ccc(C)cc1 | 10.3% (inactive)
COc1ccc(N2C(=O)CC(N3CC=C(c4ccccc4)CC3)C2=O)cc1 (centres undefined) | -11.4% (inactive)
Brc1ccc2c(c1)CN1CCCC1=N2 | 15% (inactive)
CC(C)[C@@H](C(=O)NC1CCCC1)N1C(=O)N2CCc3c([nH]c4ccccc34)[C@@]2(C)C1=O | -11.3% (inactive)
O=C(N/N=C/c1ccc(F)c(F)c1)c1cc2c(s1)-c1ccccc1CC2 | 15% (inactive)
COc1ccc(Cl)cc1NC(=O)c1cc(-c2ccccc2)on1 | -21.2% (inactive)
COc1cc(CNc2ccc(N3CCN(C(C)=O)CC3)cc2)ccc1OCc1ccccc1 | 15.1% (inactive)
COc1cccc(CNC23CC4CC(CC(C4)C2)C3)c1OCc1ccccc1 | -6.35% (inactive)

Compound | inhibition
O=c1c2ccccc2nc(-c2ccoc2)n1CCc1ccccc1 | 13.3% (inactive)
CCc1nc(SCC(=O)NCCc2ccccc2)c2c(=O)n(C)c(=O)n(C)c2n1 | 16.1% (inactive)
Cn1c(=O)c2c(nc(Br)n2CCSc2nc3ccccc3o2)n(C)c1=O | -4.7% (inactive)
CC1(C)CC(CCNC(=O)c2ccc(-n3cnnn3)cc2)CC(C)(C)N1 | -4.51% (inactive)
COc1ccc(C(=O)Nc2cc3c(cc2OC)CCCC3)cc1Br | -5.19% (inactive)
Nn1cnnc1SCC(=O)Nc1ccc(C2CCCCC2)cc1 | 27.5% (inactive)
c1ccc(-c2nc(NC3CC3)nc(-n3ccnc3)n2)cc1 | -18.3% (inactive)
O=C(Nc1ccc2c(c1)nc1n2CCN(Cc2ccccc2)C1)c1cccs1 | 23.8% (inactive)
Cc1ccccc1Oc1ccc(Oc2ccccc2C)nn1 | -7.56% (inactive)
CC1CCN(C(=O)C2CCCN(S(C)(=O)=O)C2)CC1 (centres undefined) | -2.71% (inactive)
CCN(CC)C(=O)C1CCN(Cc2ccc(Br)cc2)CC1 | 11.4% (inactive)
C[N+]1(C)C2CCC1CC(OC(=O)c1ccccc1)C2 (centres undefined) | 1.68% (inactive)
CN(C)C=NC(=O)c1cc(C(=O)c2ccc(Cl)cc2Cl)c[nH]1 | 29.9% (inactive)
COc1ccc(N2C3=C(CC4=C2CC(C)(C)CC4=O)C(=O)CC(C)(C)C3)cc1 | 14.8% (inactive)
COc1ccc(Cl)cc1NC(=O)CN(C)CC(=O)Nc1ccccc1C(F)(F)F | 9.99% (inactive)
CC1Cc2ccccc2N1C(=O)CN1C(=O)C(=O)N(Cc2ccccc2)C1=O (centres undefined) | -9.75% (inactive)
Cc1c(/C=N/NC(=O)c2ccc3c(c2)OCO3)cnn1C | 12.9% (inactive)
Cc1c(/C=N/NC(=O)c2sc3ccccc3c2Cl)cnn1C | 10.8% (inactive)
N#CC1=C2N=C(N)c3ccccc3N2C2=C(C(=O)CCC2)C1c1cccc(Cl)c1 (centres undefined) | -19.9% (inactive)
CC(C(=O)c1ccc2ccccc2c1)N1CCCCC1 (centres undefined) | 36.4% (inactive)
c1ccc2oc(-c3ccc(Nc4nc(N5CCCCC5)nc(N5CCOCC5)n4)cc3)nc2c1 | 8.13% (inactive)
CCOc1ccccc1NC1=NC2CS(=O)(=O)CC2S1 (centres undefined) | -10.3% (inactive)
CC(C)c1cc(C(=O)Nc2ccc3c(c2)OCO3)no1 | 9.74% (inactive)

Compound | inhibition
CCOC(=O)c1sc(N)c(C(=O)OC)c1C | -13.7% (inactive)
S=C1SCN(Cc2cccnc2)CN1Cc1cccnc1 | 25% (inactive)
CC(OC(=O)Cc1coc2cc3c(cc12)CCC3)C(=O)NCc1ccc2c(c1)OCO2 (centres undefined) | 5.64% (inactive)
Cc1ccc(NC(=O)CN(C)C(=O)Cn2ccsc2=N)cc1 | 27.2% (inactive)
O=C(NC(C(=O)c1ccccc1)n1c(=O)cc[nH]c1=S)c1ccccc1 (centres undefined) | 16.6% (inactive)
CCSc1nc(C)cc(C)c1S(=O)(=O)c1ccccc1C | 1.56% (inactive)
CCN(CC)CCSc1nnc2c3ccccc3n(Cc3ccccc3)c2n1 | 16.3% (inactive)
O=C1SC(c2ccccc2)=C/C1=C\N1CCCCC1 | 31.5% (inactive)
Cc1cc(C)n(-c2nc3ccccc3nc2N2CCN(C(=O)c3ccc(F)cc3)CC2)n1 | 10.4% (inactive)
O=C(CCNS(=O)(=O)c1cccc2nonc12)N1CCN(c2cccc(Cl)c2)CC1 | -12.9% (inactive)
Cc1c(C=O)c2ccccn2c1C(=O)c1ccccc1 | 0.47% (inactive)
CCCCC(=O)Nc1ccc2c(c1)C(=O)NC2=O | -15.3% (inactive)
CCOC(=O)COc1cccc2c(=O)n(CC(=O)N3CCCCC3)ccc12 | 3.71% (inactive)
COc1cccc(-c2cc(C(=O)O)[nH]n2)c1 | -27.4% (inactive)
COc1nc(N(C#N)CC(N)=O)nc(N2CCCC2)n1 | -14.2% (inactive)
CCCCOc1ccc(CN=C(N)N)cc1Cl | 23.5% (inactive)
COc1ccc(CSCCN)cc1Cl | 38% (inactive)
COC(=O)c1cc(CSC(=N)N)ccc1OCCC(C)C | 3.72% (inactive)
CCOC(=O)c1c(CSC(=N)N)n(C)c2cc(Br)c(OC(C)=O)cc12 | 38.3% (inactive)
CCOC(=O)c1cccc(NC(=O)c2cccs2)c1 | -4.52% (inactive)
Cn1cnc2cc(NC(=O)c3cccs3)ccc21 | 28.9% (inactive)
CCN(CC)CCNc1nc(-c2ccc(OC)cc2)c(-c2ccc(OC)cc2)s1 | 27.2% (inactive)
